Molecules are shown by their SMILES. Activity calls are given as the source filed them. How the source made its calls: active means hit-call score of the fitted dose curve at least 0.9, where 1 is the maximum; inactive means score below 0.9.

What all share (conditions): mRNA level, 48 h; actives raise or lower the signal
Read-out in assay [1]: Cyclin D1 (CCND1), CCND1 (gene 595)
Kind of assay: LTEA_HepaRG_CCND1: Life Technologies and Expression Analysis (LTEA) Assay for Cyclin D1 (CCND1) using HepaRG (AID 2283451). The method, boiled down: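 Differentiated human HepaRG cells in serum-free induction medium were exposed 48 h to eight half-log concentrations up to 100 uM in 0.5% DMSO; mRNA quantified by TaqMan qRT-PCR, normalized to ACTB, GAPDH, POLR2A, fitted bidirectionally versus DMSO.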

Read-out in assay [2]: catalase (CAT), CAT (gene 847)
Kind of assay: LTEA_HepaRG_CAT: Life Technologies and Expression Analysis (LTEA) Assay for catalase (CAT) using HepaRG (AID 2283452). A digest of the protocol:
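HepaRG cells in serum-free induction medium, 0.5% DMSO vehicle, exposed 48 h in duplicate over 8 half-log concentrations from 100 uM. CAT mRNA measured by qRT-PCR, normalized to ACTB, GAPDH, POLR2A; bidirectional fit versus DMSO.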

Read-out in assay [3]: flavin-containing dimethylaniline monooxygenases 3 (FMO3), FMO3 (gene 2328)
Kind of assay: LTEA_HepaRG_FMO3: Life Technologies and Expression Analysis (LTEA) Assay for flavin-containing dimethylaniline monooxygenases 3 (FMO3) using HepaRG (AID 2283453). A digest of the protocol: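 HepaRG, 48 h exposure, 8-pt half-log series from 100 uM, 0.5% DMSO vehicle, duplicates; FMO3 transcript by Fluidigm TaqMan qRT-PCR, housekeeping-normalized; gain/loss fit vs DMSO.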

Read-out in assay [4]: Cytochrome P450 (CYP1A1), CYP1A1 (gene 1543)
The assay can be described thus: LTEA_HepaRG_CYP1A1: Life Technologies and Expression Analysis (LTEA) Assay for Cytochrome P450 (CYP1A1) using HepaRG (AID 2283454). A digest of the protocol:
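Differentiated HepaRG cells in serum-free induction medium were exposed in duplicate for 48 h to eight half-log concentrations up to 100 uM in 0.5% DMSO. CYP1A1 mRNA was quantified by TaqMan qRT-PCR, normalized to ACTB, GAPDH and POLR2A.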

Read-out in assay [5]: CFLAR gene, CFLAR (gene 8837)
Kind of assay: LTEA_HepaRG_CFLAR: Life Technologies and Expression Analysis (LTEA) Assay for CFLAR gene using HepaRG (AID 2283455). A digest of the protocol:
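Differentiated HepaRG cells in serum-free induction medium were exposed 48 h in duplicate to eight half-log concentrations up to 100 uM in 0.5% DMSO; mRNA measured by TaqMan qRT-PCR, normalized to ACTB, GAPDH, POLR2A; bidirectional fitting versus DMSO.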

Read-out in assay [6]: Forkhead box O1 (FOXO1), FOXO1 (gene 2308)
The assay can be described thus: LTEA_HepaRG_FOXO1: Life Technologies and Expression Analysis (LTEA) Assay for Forkhead box O1 (FOXO1) using HepaRG (AID 2283456). The method, boiled down:
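Differentiated HepaRG cells, in serum-free induction medium with 0.5% DMSO, exposed 48 h in duplicate to 8-point half-log series from 100 uM. FOXO1 mRNA measured by TaqMan qRT-PCR, normalized to ACTB, GAPDH, POLR2A; bidirectional fit versus DMSO.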

Read-out in assay [7]: growth arrest and DNA damage 45 (GADD45A), GADD45A (gene 1647)
The assay can be described thus: LTEA_HepaRG_GADD45A: Life Technologies and Expression Analysis (LTEA) Assay for growth arrest and DNA damage 45 (GADD45A) using HepaRG (AID 2283458). The method, boiled down: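 Human HepaRG liver cells are treated in duplicate for 48 h with chemicals in 0.5% DMSO, highest concentration 100 uM. Expression is read by qRT-PCR and analyzed in both directions against vehicle.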

Read-out in assay [8]: Forkhead box O3 (FOXO3), FOXO3 (gene 2309)
The assay can be described thus: LTEA_HepaRG_FOXO3: Life Technologies and Expression Analysis (LTEA) Assay for Forkhead box O3 (FOXO3) using HepaRG (AID 2283459). The method, boiled down: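 Differentiated human HepaRG cells, 48 h post-plating, exposed in duplicate for 48 h in serum-free induction medium; 8-point half-log series from 100 uM in 0.5% DMSO. FOXO3 mRNA by TaqMan qRT-PCR, normalized to ACTB/GAPDH/POLR2A; bidirectional fit versus DMSO.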

Read-out in assay [9]: growth arrest and DNA damage 45 (GADD45B), GADD45B (gene 4616)
The assay can be described thus: LTEA_HepaRG_GADD45B: Life Technologies and Expression Analysis (LTEA) Assay for growth arrest and DNA damage 45 (GADD45B) using HepaRG (AID 2283461). The method, boiled down:
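Differentiated HepaRG cells, plated 48 h then switched to serum-free induction medium, were exposed 48 h in duplicate to eight half-log concentrations from 100 uM in 0.5% DMSO; mRNA quantified by qRT-PCR, normalized to ACTB/GAPDH/POLR2A, bidirectional fit versus DMSO.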

Read-out in assay [10]: ABC Transporter (ABCB11), ABCB11 (gene 8647)
Kind of assay: LTEA_HepaRG_ABCB11: Life Technologies and Expression Analysis (LTEA) Assay for ABC Transporter (ABCB11) using HepaRG (AID 2283463). The method, boiled down:
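Differentiated human HepaRG cells in serum-free induction medium, dosed in duplicate for 48 h. Eight-point half-log series from 100 uM in 0.5% DMSO; ABCB11 mRNA by qRT-PCR, normalized to ACTB, GAPDH, POLR2A, fitted bidirectionally versus DMSO.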

Read-out in assay [11]: ABC Transporter (ABCC2), ABCC2 (gene 1244)
The assay can be described thus: LTEA_HepaRG_ABCC2: Life Technologies and Expression Analysis (LTEA) Assay for ABC Transporter (ABCC2) using HepaRG (AID 2283464). The method, boiled down:
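HepaRG cells were plated 48 h, switched to serum-free induction medium, then exposed in duplicate for 48 h to 8 concentrations (top 100 uM, half-log steps, 0.5% DMSO). ABCC2 mRNA was measured by qRT-PCR normalized to ACTB/GAPDH/POLR2A; bidirectional fitting versus DMSO.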

Read-out in assay [12]: Broad substrate specificity ATP-binding cassette transporter ABCG2 (Homo sapiens) (UniProt Q9UNQ0)
The assay can be described thus: LTEA_HepaRG_ABCG2: Life Technologies and Expression Analysis (LTEA) Assay for ABC Transporter (ABCG2) using HepaRG (AID 2283465). The method, boiled down:
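Differentiated HepaRG cells were exposed for 48 h in serum-free induction medium to 8 half-log concentrations, top 100 uM, in 0.5% DMSO. ABCG2 mRNA was measured by qRT-PCR, normalized to ACTB, GAPDH and POLR2A, with bidirectional fitting versus DMSO.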

Read-out in assay [13]: ATP-citrate lyase (ACLY), ACLY (gene 47)
The assay can be described thus: LTEA_HepaRG_ACLY: Life Technologies and Expression Analysis (LTEA) Assay for ATP-citrate lyase (ACLY) using HepaRG (AID 2283466). The method, boiled down: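 Differentiated HepaRG cells exposed 48 h in serum-free induction medium to eight half-log concentrations up to 100 uM in 0.5% DMSO, duplicates. Transcript measured by Fluidigm TaqMan qRT-PCR, normalized to ACTB, GAPDH, POLR2A; bidirectional fit versus DMSO.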

Read-out in assay [14]: Peroxisomal acyl-coenzyme A oxidase 1 (ACOX1) gene, ACOX1 (gene 51)
Kind of assay: LTEA_HepaRG_ACOX1: Life Technologies and Expression Analysis (LTEA) Assay for Peroxisomal acyl-coenzyme A oxidase 1 (ACOX1) gene using HepaRG (AID 2283467). The method, boiled down: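 HepaRG cells, plated 48 h then switched to serum-free induction medium, were exposed in duplicate for 48 h to 8-point half-log concentrations up to 100 uM in 0.5% DMSO. ACOX1 mRNA was measured by qRT-PCR, normalized to ACTB/GAPDH/POLR2A, and fitted bidirectionally versus DMSO.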

Read-out in assay [15]: Bcl-2 (BAD) gene, BAD (gene 572)
Kind of assay: LTEA_HepaRG_BAD: Life Technologies and Expression Analysis (LTEA) Assay for Bcl-2 (BAD) gene using HepaRG (AID 2283469). The method, boiled down: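 Differentiated HepaRG cells were exposed in duplicate in 0.5% DMSO for 48 h to eight-point half-log concentrations up to 100 uM. BAD mRNA was measured by Fluidigm TaqMan qRT-PCR, normalized to ACTB, GAPDH and POLR2A, and fitted bidirectionally against DMSO.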

Read-out in assay [16]: Bcl-2 (BAX) gene, BAX (gene 581)
Kind of assay: LTEA_HepaRG_BAX: Life Technologies and Expression Analysis (LTEA) Assay for Bcl-2 (BAX) gene using HepaRG (AID 2283470). The method, boiled down: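 Concentration-response endpoint fitted in both directions relative to 0.5% DMSO vehicle. Human HepaRG cultures receive test chemicals for 48 h at up to 100 uM; BAX mRNA is quantified by qRT-PCR against housekeeping genes.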

Read-out in assay [17]: ABC Transporter (ABCB1), ABCB1 (gene 5243)
The assay can be described thus: LTEA_HepaRG_ABCB1: Life Technologies and Expression Analysis (LTEA) Assay for ABC Transporter (ABCB1) using HepaRG (AID 2283460). A digest of the protocol: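 HepaRG cells exposed in duplicate for 48 h in serum-free induction medium to eight half-log concentrations up to 100 uM in 0.5% DMSO. ABCB1 mRNA quantified by qRT-PCR, normalised to ACTB, GAPDH and POLR2A; fitted bidirectionally versus DMSO.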

Read-out in assay [18]: ABC Transporter (ABCC3), ABCC3 (gene 8714)
Kind of assay: LTEA_HepaRG_ABCC3: Life Technologies and Expression Analysis (LTEA) Assay for ABC Transporter (ABCC3) using HepaRG (AID 2283462). The method, boiled down: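 HepaRG cells in serum-free induction medium were exposed for 48 h in duplicate to 8-point half-log concentrations topping at 100 uM in 0.5% DMSO. ABCC3 mRNA was measured by qRT-PCR normalized to ACTB, GAPDH and POLR2A, with bidirectional fitting versus DMSO.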

Broad substrate specificity ATP-binding cassette transporter ABCG2 (Homo sapiens), sequence (Q9UNQ0 whole entry, looked up): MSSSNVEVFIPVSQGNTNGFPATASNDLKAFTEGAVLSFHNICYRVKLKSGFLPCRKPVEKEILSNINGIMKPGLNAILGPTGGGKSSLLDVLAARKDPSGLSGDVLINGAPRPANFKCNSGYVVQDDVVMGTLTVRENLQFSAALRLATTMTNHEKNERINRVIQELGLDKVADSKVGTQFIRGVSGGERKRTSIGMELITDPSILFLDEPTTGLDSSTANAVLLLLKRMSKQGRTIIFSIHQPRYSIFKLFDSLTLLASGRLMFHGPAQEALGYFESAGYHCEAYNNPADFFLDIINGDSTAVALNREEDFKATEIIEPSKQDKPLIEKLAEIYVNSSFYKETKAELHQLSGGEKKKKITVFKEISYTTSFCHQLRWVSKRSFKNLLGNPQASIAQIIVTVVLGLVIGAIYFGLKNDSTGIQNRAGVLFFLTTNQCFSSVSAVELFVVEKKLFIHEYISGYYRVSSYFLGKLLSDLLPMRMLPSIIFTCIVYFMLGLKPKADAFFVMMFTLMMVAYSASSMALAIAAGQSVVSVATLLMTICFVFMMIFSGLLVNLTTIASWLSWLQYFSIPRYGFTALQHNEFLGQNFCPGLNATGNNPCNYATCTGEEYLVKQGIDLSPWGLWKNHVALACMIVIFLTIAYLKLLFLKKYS

As to `CCC(C)(C)C1CCC(O)CC1` (stereo not given), the outcome in assay [1], in assay [2], in assay [3], in assay [4], in assay [5] and in assay [6] was inactive. Besides, the call in [7], in assay [8], in assay [9], in [10], in assay [11] and in assay [12] was inactive. Further, the result in assay [13], in assay [14], in assay [15] and in assay [16] was inactive.

With `CCCCC(CC)COC(=O)CCCCC(=O)OCC(CC)CCCC` (stereo not given), the compound was called inactive in [1], in [2], in [3], in assay [4], in [5] and in [6]. The compound was classed as inactive in assay [7], in assay [8], in assay [17], in assay [9], in [10] and in assay [11]. For the same compound, the result in assay [12], in assay [13], in assay [14], in assay [15] and in [16] was inactive.

`CC#C[C@]1(O)CC[C@H]2[C@@H]3CCC4=CC(=O)CCC4=C3[C@@H](c3ccc(N(C)C)cc3)C[C@@]21C`: the concentration at half-maximal activity (AC50) in assay [2] was 34.2 µM (active); in assay [3] it was 33.4 µM (active); in [4] it was 50 µM (active); in assay [6], 3.33 µM (active); in [7] it was 72.6 µM (active); in [8], 91.2 µM (active). The AC50 is 26.9 µM (active) in assay [17]; 12 µM (active) in [9]; 24.7 µM (active) in assay [10]; 2.42 µM (active) in [11]; 29.8 µM (active) in assay [12]; 79.1 µM (active) in [13]. The AC50 is 25.4 µM (active) in assay [15] and 27.6 µM (active) in assay [16]. For the same compound, the result in assay [5], in assay [18] and in assay [14] was inactive.

These data come from PubChem BioAssay (EPA / NIEHS).
